Reference: PubChem BioAssay (NCI)
Compounds without any hit were thinned out: in the full panel of roughly 83,000, 20% have a hit.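 Single-concentration screen, 48 h exposure, 96-well plates. Endpoint: percent growth. Below 10 = active.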 Values without a mark were called inactive. The source made the active and inactive calls.

Tests used:
Test in all cases: NCI-60 one-dose screen, 48 h (100 = growth as untreated, 0 = no growth, -100 = all killed)
Conditions in all cases: 10 µM
HCT-15 colon = system: HCT-15 colon
HT29 colon = system: HT29 colon
SNB-75 CNS = system: SNB-75 CNS
SNB-19 CNS = system: SNB-19 CNS
U251 CNS = system: U251 CNS
PC-3 prostate = system: PC-3 prostate
SK-MEL-5 melanoma = system: SK-MEL-5 melanoma
UACC-62 melanoma = system: UACC-62 melanoma
LOX IMVI melanoma = system: LOX IMVI melanoma
SK-MEL-28 melanoma = system: SK-MEL-28 melanoma
SK-MEL-2 melanoma = system: SK-MEL-2 melanoma
SN12C renal = system: SN12C renal
UO-31 renal = system: UO-31 renal
ACHN renal = system: ACHN renal
CAKI-1 renal = system: CAKI-1 renal
A498 renal = system: A498 renal
CCRF-CEM leukemia = system: CCRF-CEM leukemia
MOLT-4 leukemia = system: MOLT-4 leukemia
EKVX NSCLC = system: EKVX NSCLC
TK-10 renal = system: TK-10 renal

SMILES | growth (HCT-15 colon) | growth (HT29 colon) | growth (SNB-75 CNS) | growth (SNB-19 CNS) [%] | growth (U251 CNS) | growth (PC-3 prostate) | growth (SK-MEL-5 melanoma) | growth (UACC-62 melanoma) | growth (LOX IMVI melanoma) | growth (SK-MEL-28 melanoma) | growth (SK-MEL-2 melanoma) | growth (SN12C renal) | growth (UO-31 renal) | growth (ACHN renal) | growth (CAKI-1 renal) | growth (A498 renal) | growth (CCRF-CEM leukemia) | growth (MOLT-4 leukemia) | growth (EKVX NSCLC) | growth (TK-10 renal) [%]
Nc1ccc(CC[C@H]2CCC/C=C/[C@@H]3C[C@H](O)C[C@H]3[C@H](O)/C=C/C(=O)O2)cc1 | 6.58% (active) | -39.8% (active) | 32.3% | 29.5 | 15.8% | 12.9% | -84.9% (active) | 11.7% | -74.4% (active) | 5.16% (active) | -25.9% (active) | 7.47% (active) | 2.24% (active) | 10% | 7.49% (active) | -32.4% (active) | -3.7% (active) | -18.8% (active) |  | 
C=C(NC(=O)C(=C)NC(=O)c1csc(C2=NC3c4csc(n4)C4NC(=O)c5csc(n5)C(C(C)(O)C(C)O)NC(=O)C5CSC(=N5)C(=CC)NC(=O)C(C(C)O)NC(=O)c5csc(n5)C3(CC2)NC(=O)C(C)NC(=O)C(=C)NC(=O)C(C)NC(=O)C(C(C)CC)NC2C=Cc3c(C(C)O)cc(nc3C2O)C(=O)OC4C)n1)C(N)=O (stereo not given) | 36.9% | 3.8% (active) | 66.7% | 66.6 | 8.08% (active) | 63.7% | -5.61% (active) | -17% (active) | -7.87% (active) | -34.5% (active) |  | 25.6% | 64.7% | 23.6% | 71.4% | -41.5% (active) | -10.1% (active) | -36.9% (active) | 72.2% | 27.7
COc1ccc2nc3cc(Cl)ccc3c(Nc3cc(CN4CCCC4)c(O)c(CN4CCCC4)c3)c2n1 | 5.6% (active) | 1.23% (active) | -64.4% (active) | 14.5 | 10.4% | 6.93% (active) | -96.1% (active) | -23.4% (active) | -8.24% (active) | -21.8% (active) |  | 10.7% | 18.9% | 22.9% | -4.38% (active) | -17.4% (active) | 2.85% (active) | -25.2% (active) | 8.66% (active) | 21.4
CCc1c2c(nc3ccc(OC(=O)N4CCC(N5CCCCC5)CC4)cc13)-c1cc3c(c(=O)n1C2)COC(=O)[C@]3(O)CC | 53.1% | 28.8% | -5.06% (active) | 26 | 13.6% | 40.9% | -11.9% (active) | 17.9% | 4.61% (active) | 67% |  | 16.2% | 11.6% | 1.66% (active) | -17.4% (active) | 9.23% (active) | 5.44% (active) | -20.6% (active) | 67.2% | 81.6
